According to PubChem BioAssay (NCI):
About 83,000 compounds went through this panel and 20% of them were active in at least one assay; those are over-represented in the sample as a whole.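 For each line, cells grew in 96-well plates with the test compound present at a single concentration for 48 hours.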 The source made the active and inactive calls. Rule for the calls: active = growth percent below 10; inactive = the rest.

Assays:
Test in all cases: NCI-60 one-dose screen, 48 h (100 = growth as untreated, 0 = no growth, -100 = all killed)
[1] = tested on: NCI-H322M lung; conditions: 10 µM
[2] = tested on: HOP-62 NSCLC; conditions: 10 µM
[3] = tested on: A549/ATCC NSCLC; conditions: 10 µM
[4] = tested on: COLO 205 colon; conditions: 10 µM
[5] = tested on: DU-145 prostate; conditions: 10 µM
[6] = tested on: MALME-3M melanoma; conditions: 10 µM
[7] = tested on: SF-268 CNS; conditions: 10 µM
[8] = tested on: SF-295 CNS; conditions: 10 µM
[9] = tested on: SF-539 CNS; conditions: 10 µM
[10] = tested on: UACC-257 melanoma; conditions: 10 µM
[11] = tested on: M14 melanoma; conditions: 10 µM
[12] = tested on: HCT-15 colon; conditions: 10 µM
[13] = tested on: HT29 colon; conditions: 10 µM
[14] = tested on: SNB-75 CNS; conditions: 10 µM
[15] = tested on: SNB-19 CNS; conditions: 10 µM
[16] = tested on: SK-MEL-5 melanoma; conditions: 10 µM
[17] = tested on: UACC-62 melanoma; conditions: 10 µM
[18] = tested on: SK-MEL-28 melanoma; conditions: 10 µM
[19] = tested on: SK-MEL-2 melanoma; conditions: 10 µM
[20] = tested on: HL-60(TB) leukemia; conditions: 10 µM unless noted

Measured: growth

CC1=C(CCC=O)C2=C(C)C3(CC3)[C@@](C)(O)C(=O)C2=C1
active: [1] -84.9% | [2] -62.7% | [3] -2.03% | [4] -71.4% | [5] -100% | [6] -96% | [7] 6.81% | [8] -64.3% | [9] -100% | [10] -92.1% | [11] -56.8% | [12] -71.1% | [13] -56.1% | [14] -96.9% | [15] -100% | [16] -100% | [17] -96.5% | [18] -99.3% | [19] -70.6%

COCCOCCOCCOc1ccc(-n2cc(CCCN(CCNc3ccnc4cc(Cl)ccc34)C(=O)CCC(=O)O[C@@H]3O[C@@H]4OC5(C)CC[C@H]6[C@H](C)CC[C@@H]([C@H]3C)[C@@]46OO5)nn2)cc1
inactive: [1] 69.2% | [2] 61.2% | [3] 46.1% | [4] 11.8% | [5] 62% | [7] 56.9% | [8] 40.5% | [9] 47.4% | [10] 13.1% | [11] 34.8% | [12] 14.2% | [13] 20.6% | [14] 57.6% | [15] 56.3% | [17] 37% | [18] 53.1% | [19] 47.9%
active: [6] -61.2% | [16] -16.4% | [20] -27.5%

O=C(/C=C/c1ccccc1)c1nc2ccccc2n1Cc1ccc(Br)cc1
inactive: [14] 16.2%
active: [1] -6.79% | [2] -68% | [3] -3% | [4] -74.7% | [5] -48.3% | [6] -64.7% | [7] 3.91% | [8] -71.9% | [9] -93.4% | [10] -51.1% | [11] -51.8% | [12] -70.3% | [13] -60.3% | [15] -90.1% | [16] -57% | [17] -94.2% | [18] -73.3% | [19] -51.1% | [20] -14.4%

CC[C@]12C=CCN3CC[C@@]4(c5ccc(OC)cc5N(C)[C@H]4[C@@](O)(C(=O)OC)[C@@H]1OC(=O)CCCC[P+](c1ccc(OC)cc1)(c1ccc(OC)cc1)c1ccc(OC)cc1)[C@@H]32
active: [1] -89.6% | [2] -80.8% | [3] -83.7% | [4] -64.9% | [5] -58.2% | [6] -97.2% | [7] -38.1% | [8] -93.6% | [9] -97.4% | [10] -93.4% | [11] -89.8% | [12] -5.69% | [13] -63.1% | [14] -95.4% | [15] -95.7% | [16] -97% | [17] -95.2% | [18] -96.8% | [19] -91.4% | [20] -45.2%

O=C(/C=C/c1ccccc1Cl)c1nc2ccccc2n1Cc1ccc(F)cc1
active: [1] -42.1% | [2] -77.5% | [3] -44.3% | [4] -83.5% | [5] -34.8% | [6] -80% | [7] -2.61% | [8] -86.8% | [9] -94.4% | [10] -61.1% | [11] -79.4% | [12] -83.1% | [13] -85.6% | [14] 6.88% | [15] -79.2% | [16] -86.5% | [17] -93.2% | [18] -86.2% | [19] -68.5% | [20] -38.4%

CC1=C2C(=C[C@@](C)(COP(=O)(Oc3ccccc3)Oc3ccccc3)[C@@H]2O)C(=O)[C@@](C)(O)C12CC2
active: [1] -59.5% | [2] -88.4% | [3] -53.9% | [4] -95.8% | [5] -96.3% | [6] -96.7% | [7] -74.3% | [8] -59% | [9] -99.1% | [10] -41.2% | [11] -22.9% | [12] -32.5% | [13] -57.3% | [14] -94% | [15] -17.5% | [16] -99.2% | [17] -87.7% | [18] -88.1% | [19] -83.9%

CC[C@]12C=CCN3CC[C@@]4(c5ccc(OC)cc5N(C)[C@H]4[C@@](O)(C(=O)OC)[C@@H]1OC(=O)CCC[P+](c1ccc(F)cc1)(c1ccc(F)cc1)c1ccc(F)cc1)[C@@H]32
active: [4] -19% | [6] -32.6% | [10] -34.3% | [16] -38.3% | [17] -59.5% | [18] -24.1% | [19] -46.9% | [20] -22.9%
inactive: [1] 65.2% | [2] 64% | [3] 54.5% | [5] 47.7% | [7] 42.3% | [8] 85% | [9] 24.2% | [11] 21.5% | [12] 99.6% | [13] 15.7% | [14] 39.9% | [15] 13.8%

C[C@H]1[C@H](OC(=O)CCC(=O)N(CCCc2cn(-c3ccc(CN4CCOCC4)cc3)nn2)CCNc2ccnc3cc(Cl)ccc23)O[C@@H]2OC3(C)CC[C@H]4[C@H](C)CC[C@@H]1[C@@]24OO3
inactive: [1] 20.9% | [2] 56.4% | [3] 36% | [5] 49.7% | [7] 50.1% | [14] 38.7% | [15] 50.9% | [17] 16.6% | [19] 44.2%
active: [4] -30.1% | [6] -90% | [8] -2.37% | [9] -73% | [10] -69.8% | [11] -66.3% | [12] 8.55% | [13] -12.5% | [16] -90% | [18] -69.3% | [20] -47%

CC(=O)Oc1ccccc1C(=O)[Se]C(=NC(C)C)NC(C)C
active: [1] -82.6% | [2] -70.9% | [3] -3.31% | [4] -69% | [5] -92.6% | [6] -43.5% | [7] -30.9% | [8] -79% | [9] -98% | [10] -95.1% | [11] -92.7% | [12] -45.6% | [13] -57% | [14] -94.6% | [15] -88.5% | [16] -84.4% | [17] -44.2% | [18] -85.5% | [19] -79.4% | [20] -41.3%

COc1ccc(/C=C/C(=O)c2nc3ccccc3n2Cc2ccc(Br)cc2)cc1
inactive: [1] 73.9% | [2] 92.8% | [3] 74.6% | [4] 91.4% | [5] 61.9% | [6] 73.1% | [7] 68% | [8] 81.9% | [9] 78.3% | [10] 72.3% | [11] 72.5% | [12] 38.8% | [13] 64.9% | [14] 66.1% | [15] 74.4% | [16] 83.3% | [17] 65% | [18] 85.9% | [19] 88.8% | [20] 41.2%

COc1ccc2cc([C@H](C)C(=O)[Se]CCC#N)ccc2c1
active: [1] -21.6% | [2] -81.2% | [3] -64.9% | [4] -71% | [5] -76.4% | [6] -44.7% | [7] -45.8% | [8] -70.3% | [9] -67.3% | [10] -76.9% | [11] -63.9% | [12] -31.7% | [13] -49.3% | [14] -46.8% | [15] -68.7% | [16] -70.4% | [17] -67.7% | [18] -37.9% | [19] -42.1% | [20] -42.5%

COc1cc(OC)c(S(=O)(=O)N(CCCl)CCCl)cc1C(=O)/C=C/c1ccc(C)cc1
inactive: [1] 89.1% | [2] 70.8% | [3] 79.2% | [4] 117% | [5] 88.3% | [6] 83.5% | [7] 67.2% | [8] 66.7% | [9] 56.9% | [10] 90% | [11] 86.4% | [12] 81.8% | [13] 80.7% | [14] 90.1% | [15] 29.8% | [16] 97.5% | [17] 74.3% | [18] 102% | [19] 92.3% | [20] 65.6%

C#CC[Se]C(=O)c1ccc(C(=O)[Se]CC#C)s1
active: [20] -19.7%
inactive: [1] 14.5% | [2] 29.8% | [3] 31.1% | [4] 86% | [5] 56% | [6] 98.1% | [7] 105% | [8] 13.3% | [9] 65.5% | [10] 90.7% | [11] 73.7% | [12] 93.2% | [13] 63.6% | [14] 109% | [15] 58.7% | [16] 96.6% | [17] 92.3% | [18] 104% | [19] 126%

C[C@H]1[C@H](OC(=O)CCC(=O)N(CCCc2cn(-c3ccc([N+](=O)[O-])cc3)nn2)CCNc2ccnc3cc(Cl)ccc23)O[C@@H]2OC3(C)CC[C@H]4[C@H](C)CC[C@@H]1[C@@]24OO3
inactive: [1] 81.5% | [2] 69.4% | [3] 52.6% | [4] 20.1% | [5] 53.8% | [6] 47.5% | [7] 59.5% | [8] 46.1% | [9] 38.1% | [10] 63.3% | [11] 45.3% | [12] 15.8% | [14] 89.2% | [15] 67% | [16] 17.8% | [17] 39% | [18] 50.7% | [19] 26.7%
active: [13] -6.33% | [20] -24.2%

CC[C@@]12CC(C(=O)OC)=C3Nc4cc5c(cc4[C@@]34CCN(C[C@H]3O[C@H]31)[C@@H]24)[C@@H]1[C@H](O5)[C@@H](O)[C@@]2(CC)CC(C(=O)OC)=C3Nc4cc(OC)ccc4[C@@]34CCN1[C@@H]24
active: [4] -59.1% | [8] 0.382% | [12] -38.1% | [14] -4.82% | [16] -85.1% | [17] 3% | [19] -12% | [20] -17%
inactive: [1] 25.1% | [2] 21.5% | [3] 25.7% | [5] 50.7% | [6] 21% | [7] 38.5% | [9] 21.7% | [10] 54.3% | [11] 28.7% | [13] 10.7% | [15] 21.3% | [18] 27.1%
